In ChEMBL document CHEMBL4513216, “Probing the Open Global Health Chemical Diversity Library for Multistage-Active Starting Points for Next-Generation Antimalarials” (ACS Infect Dis, 2020):
The campaign covered roughly 69,000 compounds. About 8,600 (12%) showed an effect of 50% or more. Only a selection was taken, and strong results are over-represented in it overall.

System: Plasmodium berghei
Experiment: Screen against P. berghei liver stage (PbLuc), transformed with Luciferase, at 10uM
Format: functional, HepG2
Details: tested at 10 uM

Row | SMILES | INHIBITION
1 | COc1ccc(CS(=O)(=O)CC(=O)NCc2ccccc2F)cc1F | 40.3%
2 | COCCO[C@@H]1CCN(C(=O)c2ccc(C)o2)[C@@H]1Cc1cccnc1 | 2.3%
3 | Cn1cc2ncn(CCCOc3cccnc3)c(=O)c2n1 | 14.3%
4 | Cc1n[nH]c(C)c1CNC(=O)N(Cc1ccccc1)CC(C)(C)O | 68%
5 | Cc1cccc(C(Nc2nccc(C)n2)C2CC2)n1 (centres undefined) | 6.66%
6 | C[C@@H]1CN(c2nc3c(cc2C(N)=O)CCC3)CC[C@@]1(O)C1CCC1 | -2.93%
7 | CO[C@@H]1CC[C@@H](N(C)C(=O)c2cn3cc(C)ccc3n2)[C@H]1O | -2.65%
8 | CCc1nc(C)sc1CNC1CCN(Cc2ccccc2)C1 (centres undefined) | 51.1%
9 | Cc1ccc(-c2ccnc(N3CCC4(CC3)CNC(=O)C4)n2)c(C)n1 | 68.9%
10 | COCCNC(=O)CN1CCCC1c1c(C)nn(C)c1Cl (centres undefined) | 36.1%
11 | O=C(NCCNc1ccc(C(F)(F)F)cn1)c1ccc(Cl)cc1F | 29.4%
12 | Cn1cc(CN2CC[C@H]3O[C@H](C(=O)NCc4ccco4)CC[C@H]32)cn1 | -20.6%
13 | Cc1nn(C)c2c(NCCCn3cccn3)ncnc12 | -43.4%
14 | O=C(C1NCCc2[nH]cnc21)N1CCC2(C=Cc3ccccc32)CC1 (centres undefined) | 53%
15 | CCOCCCNC(=O)c1nn(CC)cc1Cl | 7.9%
16 | CCN(Cc1ccco1)C(=O)NCC(C)N1CCc2sccc2C1 (centres undefined) | -3.72%
17 | CC(=O)N1C[C@H]2CC[C@@H](C1)N(Cc1ccc(Cn3cccn3)cc1)C2 | 4.59%
18 | O=C(c1c[nH]cn1)N1CCOCC2(C1)CN(c1ccccc1)C(=O)CO2 (centres undefined) | 8.52%
19 | CCCC(=O)N(CCCN1CCOCC1)c1nc2c(Cl)cccc2s1 | 71.4%
20 | Cc1ccc(S(=O)(=O)Nc2c(C)nn(C)c2C)cc1C | 45.7%
21 | CCCC(O)CN1CCC(=O)N(CCOC)Cc2ccccc21 (centres undefined) | 6.34%
22 | Cc1nccn1CCN1C(=O)CC2(CCCC2)CC1=O | 56%

Row | SMILES | INHIBITION
23 | CSCC(=O)N1CCC2(CC1)c1ccccc1CC2O (centres undefined) | 65.1%
24 | Cc1ccc(-n2nnnc2SCN2CCCCC2=O)cc1C | 63.8%
25 | OCCN(Cc1ccccc1)Cc1ccsc1 | 3.96%
26 | CC(NCCCN1CCCN(C)CC1)C(C)(C)C (centres undefined) | 26%
27 | CCOc1cc(C)nc(N2CCN(Cc3nccn3C)CC2)n1 | 12.2%
28 | O=C(c1ccoc1)N1CCCC2(CCC(=O)N2Cc2cccnc2)C1 (centres undefined) | 42.3%
29 | CC(C)(C)c1cc(C(=O)N2CCC(c3cnccn3)CC2)[nH]n1 | 29.9%
30 | Cc1cccc(S(=O)(=O)N2C[C@@H]3C[C@H](C(=O)NCC4CC4)[C@H](C2)O3)c1 | 2.4%
31 | CN1CCN(C(=O)Cc2ccc(S(=O)(=O)C(F)F)cc2)CC1 | 39.6%
32 | Cc1noc(C2CCCN(C(=O)c3cc(-c4ccccc4)on3)C2)n1 (centres undefined) | 47.7%
33 | Fc1cccc(N2CCCC3(CN(Cc4ccco4)CCO3)C2)c1 (centres undefined) | 80%
34 | Oc1cc(C2CCNCC2)nc(-c2ccsc2)n1 | -33.6%
35 | Cc1nn(C)c(C)c1CC(=O)N1CCCC(n2cccn2)C1 (centres undefined) | 7.13%
36 | CN(C)C(=O)CN1C(=O)CCC12CCN(Cc1cccn1C)CC2 | 33.2%
37 | CN(C)Cc1cccc(-c2cccnc2C(=O)NCc2cn(C)cn2)c1 | 51%
38 | Cn1ccnc1CN1C[C@@H]2OCCN(c3ncccn3)[C@@H]2C1 | 28.7%
39 | Cc1nc(C)n(CC2CN(c3nnc(C)c(C)c3C#N)CCO2)n1 (centres undefined) | -27.3%
40 | COc1ccc(CN2C[C@@H]3C(CC(=O)N4CCCC4)[C@@H]3C2)cc1 (some centres undefined) | 17.4%
41 | CCn1nc(CNC(=O)C2CCCN(C(=O)COC)C2)c2ccccc21 (centres undefined) | 10.5%
42 | Cc1cccc(S(=O)(=O)N2CCC3(CC2)CC(N(C)C)CO3)c1 (centres undefined) | 72%
43 | COc1ccccc1OCCCc1cc(C)nc(N)n1 | -16.7%
44 | COCC1CN(S(=O)(=O)C2CC2)Cc2ncn(CC3CC3)c21 (centres undefined) | 51%

Row | SMILES | INHIBITION
45 | CN1CCNC(=O)C12CCN(C(=O)c1ccc3[nH]c(=O)[nH]c3c1)CC2 | 38.2%
46 | CCc1nc2n(n1)CC(NCc1nc(-c3ccccn3)no1)CC2 (centres undefined) | 4.45%
47 | CCCOCCOC(=O)c1ccc2c(c1)[nH]c(=O)n2C | 26.6%
48 | CCc1nc(NCCCn2cccn2)c2c(n1)c(C)nn2CC | 64%
49 | Cc1nc(O)cc(C2CCN(C(=O)c3[nH]nc4c3CC(C)CC4)CC2)n1 (centres undefined) | 9.52%
50 | O=C(CCNC(=O)c1cnccn1)Nc1ncc[nH]1 | 59.1%
51 | CN(Cc1ccc2c(c1)OCO2)C(=O)NCCc1cnn(C)c1 | 28.15%
52 | COc1cccc(N2C(=O)CC3(CCNCC3)C2=O)c1 | 22.3%
53 | Cc1cccn2cc(CN3CCCC(c4noc(C5CC5)n4)C3)nc12 (centres undefined) | -48.6%
54 | Cc1cccc(C)c1-c1cc(NCCO)nc2[nH]ccc12 | 45%
55 | O=C(CCN1CCCCCC1c1ccco1)N1CCOCC1 (centres undefined) | 19.5%
56 | Cc1nnc(CCNC(=O)Nc2ccc(S(C)(=O)=O)cc2)[nH]1 | -30%
57 | COc1cc(C2(C(=O)NC3CCC4(CC3)OCCO4)CC2)ccc1C | 10.3%
58 | CCOCCN1CCN(Cc2cccc(C(=O)N(C)C)c2)CC1CC (centres undefined) | 25.6%
59 | CC1CCc2nn(CCNC(=O)Cc3cccs3)c(=O)cc2C1 (centres undefined) | -45.7%
60 | CC(=O)N(Cc1ccoc1)C1CCCCC1 | -29.5%
61 | CNc1cc(C2CCCN(Cc3ccccc3OCC(=O)O)C2)ccn1 (centres undefined) | 18.3%
62 | Cc1c(COC(C)C)cccc1NC(=O)N1CCC(N2CCCC2)C1 (centres undefined) | 36.3%
63 | COCCOc1ccc(CNC2CCc3ncnn3C2)cc1OC (centres undefined) | 49.5%
64 | CN1CCN(C(=O)c2occc2CN2C(=O)Cc3ccccc32)CC1 | 37.9%
65 | O=C(O)CN(Cc1ccsc1)CC1CCCO1 (centres undefined) | 8.7%
66 | CO[C@@H]1CCN(Cc2ccoc2)[C@@H]2CN(Cc3ccco3)C[C@@H]21 | 45.2%

Row | SMILES | INHIBITION
67 | O=C(NCC1CC1)[C@@H]1CCO[C@@H]2CCN(Cc3ccsc3)C[C@H]21 | -9.71%
68 | CCN1CCc2c(sc3c2C(=O)NC(C=Cc2ccco2)N3)C1 (centres undefined) | 49.9%
69 | c1ccc(OCCNc2ncnc3sc4c(c23)CCNC4)cc1 | 92.1%
70 | CN(C)CCNC(=O)c1noc2c1CN(C(=O)N(C)C)CC2 | 28.2%
71 | CC(C)CNC(=O)c1nc2c(s1)CCN(C(=O)c1cccnc1)CC2 | -47.5%
72 | COc1ncccc1C(=O)N1CCCC1c1nc(-c2ccccc2)no1 (centres undefined) | 64.9%
73 | O=C(NCCNc1cc(N2CCCC2)ncn1)c1cnccn1 | 19.2%
74 | CC(=O)NCCC(=O)NCc1cccnc1-n1cnc2ccccc21 | 60.1%
75 | CCS(=O)(=O)N1CCC2(CC1)CN(CC1CCOC1)c1ccccc12 (centres undefined) | 73.8%
76 | CCc1cc(N2CCC(NCCc3nc(C)c(C)s3)CC2)nc(C)n1 | 30.3%
77 | Cc1nn(C)c(C)c1CN(C)C1CCN(c2ncnc3[nH]cnc23)CC1 | 48.9%
78 | CC(NS(=O)(=O)CCc1ccccn1)c1ccccc1Br (centres undefined) | -9.35%
79 | Cc1cnc(C)c(-c2cc(O)c3c(c2)CN(Cc2nccs2)CCO3)n1 | -16.9%
80 | Cc1ccc(CN2CCC[C@@H]3CN(C(=O)c4ccco4)C[C@@H]32)s1 | -2.25%
81 | Cc1ccc2cnn(CCC(=O)Nc3nc(C)c(C)s3)c2c1 | 30.8%
82 | CCc1nc(Nc2ccc(C(=O)NC)cc2)c2c(n1)c(C)nn2CC | 18.85%
83 | CCN(C(=O)CN1CCCC1c1ccc(OC)cc1)c1ccccc1 (centres undefined) | -47.9%
84 | O=C([C@@H]1CSCN1)N1CCC2(CC1)CNCc1ccccc12 | 27.5%
85 | Cc1ccccc1OCCC(=O)N(C)Cc1c(C)noc1C | 25.5%
86 | CC(C)NC(=O)N1CCCCC1c1nnc2n1CCNC2 (centres undefined) | 54.9%
87 | CCS(=O)(=O)NCCCNC1CSCCc2ccccc21 (centres undefined) | 60.9%
88 | O=C1CCN(C(=O)NCCc2c[nH]c3ccc(Cl)cc23)CCN1 | 1.56%

Row | SMILES | INHIBITION
89 | Cc1cccc(-c2noc(CN3CCn4c(nnc4C4CC4)C3)n2)c1 | -14.8%
90 | Cc1nc(CNC(C)c2ccc(S(=O)(=O)N(C)C)cc2)no1 (centres undefined) | 45.7%
91 | CCCc1cc(NCCCC2CCOC2)n2nccc2n1 (centres undefined) | -7.65%
92 | CC(C)c1cc(C(=O)N2C[C@@H]3CC[C@H]2CN(Cc2cccnc2)C3)no1 | 2.02%
93 | CC(C)n1cnnc1CN(C)C(=O)c1ccccc1N1CCOCC1 | 7.92%
94 | Cc1c(C(=O)NCCN2C(=O)CCC2=O)sc2ccc(F)cc12 | -64.6%
95 | O=C([C@@H]1CCO[C@@H]2CCN(Cc3ccsc3)C[C@@H]21)N1CCCC1 | 38.1%
96 | CCN1C(=O)CCC12CCC(NC(=O)c1ccncc1F)CC2 (centres undefined) | 38.3%
97 | Fc1ccccc1Oc1nccnc1C1CCN(C2CCOCC2)CC1 | 25.8%
98 | CCC[C@H]1CN(Cc2ccc(N(C)C)nc2)C[C@@H]1NS(=O)(=O)CC | 46.6%
99 | O=C(CC1CC1)N1CCC2(CCCN(c3ncccn3)C2)CC1 | 52%
100 | CCCN(CCC)C(=O)Cn1c(SC)nc2ccsc2c1=O | 39.1%
101 | CCc1nc(CN(C)C(=O)C2CC(=O)N(c3cccc(O)c3)C2)no1 (centres undefined) | 10.3%
102 | COCC(=O)NCC1(COc2cnccn2)C[C@@H](O)[C@@H](O)C1 (some centres undefined) | 7.31%
103 | CCCc1nnc(N(C)CC2CCN(CC(C)C)C2)o1 (centres undefined) | -62.4%
104 | CCn1c(C)nnc1SCCNc1nc(C)ncc1S(C)(=O)=O | -22.4%
105 | O=C(COc1coc(CN2CCCC2)cc1=O)Nc1cc(Cl)ccc1Cl | -12.5%
106 | Cc1cc(C)nc(N2CCCC(c3cccc(-n4ccnc4)n3)C2)n1 (centres undefined) | 69.3%
107 | CC(C)CC(C#N)NC(=O)CCNC(=O)C(C)(C)C (centres undefined) | 55.5%
108 | Cc1noc([C@@]23CCO[C@@H]2CCN(C(=O)c2cc(C)c(C)s2)C3)n1 | 57.1%
109 | CCC(C#N)NC(=O)CCNC(=O)C(C)(C)C (centres undefined) | -0.991%
